Among all 290,000 compounds or so, about 890 (0.31%) were called active. The sample holds actives, similar compounds and a random draw of the others, so the mix is not that of the screen. Rule as the data show it: active = inhibition mostly above about 52% (no sharp cut-off); inactive = mostly below about 76%.

The nature of this experiment: inhibitors of HIV fusion peptide binding, primary screen, biochemical, uHTS, fluorescence dequenching (AID 1986). The note with it: cell-free peptide binding, 30 min, stronger effect = higher value.
Setting [1] is: measured here: repeat confirmation average inhibition, at 18.6 µM.

For `CC(=O)CSc1ccc(-c2nc3cc(C)c(C)cc3[nH]2)cn1`, for the setting “at 20 µM”, the inhibition (as a rule, the relative decrease from the control value, in per cent) is 0.7% (inactive).
With `O=C(COc1ccc(F)cc1)N(Cc1cccs1)C1CCS(=O)(=O)C1` (stereo unspecified), the inhibition (at 20 µM) was 3.2% (inactive).
For `O=C(CCCN1C(=O)/C(=C/c2ccco2)SC1=S)Nc1cccc(C(=O)O)c1`, the inhibition by setting is: (at 20 µM) 59.9% (inactive); under setting [1], 12.3%.
For the compound `CCCN1C(=O)/C(=C/c2c(NCCCOC(C)C)nc3c(C)cccn3c2=O)SC1=S`, the inhibition (at 20 µM) is 1.8% (inactive).
The same measure, in the same setting: for `COc1cc(/C=C2\S/C(=N/S(=O)(=O)Cc3ccccc3)NC2=O)c([N+](=O)[O-])cc1OC` the value was 25.9% (inactive).
The same measure, in the same setting: under `Cc1ccc(-c2c(C(=O)Nc3ccccc3C)c(C)[nH]c(=S)c2C#N)o1` stands 33.1% (inactive).
Turning to `CCCCNC(=O)Nc1nnc(SCC(=O)OCC)s1`, the inhibition (at 20 µM) is -2.1% (inactive).
Still for that read-out and setting: for `CCOC(=O)c1c(CC(C)C)csc1/N=C/C1=C(O)CCCC1=O` the value was 21.5% (inactive).
Same read-out and setting: for `Oc1ccc2ccccc2c1C=Nc1ccccc1Br` the value was 0.3% (inactive).
`Cc1cc(NC(=O)OC2CCCCC2)ccc1[N+](=O)[O-]`: the inhibition (at 20 µM) is -1.3% (inactive).
The same measure, in the same setting: for `COc1cc(C(=O)NS(=O)(=O)c2ccccc2C)ccc1Cc1cn(C)c2ccc(NC(=O)OC3CCCC3)cc12` the value was 55.9% (active); for `CCC1=NN2C(=N)/C(=C\c3cccn3-c3ccc(C)c(C)c3)C(=O)N=C2S1`, 35.7% (inactive).
For the compound `CCN1C(=O)/C(=C/N2CCc3ccccc32)SC1=S`, the inhibition was 112% (active) (at 20 µM) and 63% under setting [1].
As to `CCOC(=O)/C(C#N)=C\C=C1C=CN(C)C=C1`, the inhibition runs as follows: (at 20 µM) 98.3% (active); under setting [1], 52.3%.
`CC(=O)Nc1ccc(/C=N/Nc2ccc(C(=O)c3c(C)cc4ccccn34)cc2[N+](=O)[O-])cc1`: the inhibition (at 20 µM) is -5.5% (inactive).
On the same count and under the same terms, for `O=C(OCc1c(Cl)cccc1Cl)c1cccnc1` the value was -1.3% (inactive).
Same read-out and setting: under `CC1=N/C(=C/c2ccco2)C(=O)O1` stands 41.7% (inactive).
Still for that read-out and setting: for `CC1=C(C#N)C(=O)N(C2CCS(=O)(=O)C2)C(=O)/C1=C\c1ccco1` (stereo unspecified) the value was 83.1% (active); for `S=c1[nH]nc(-c2ccco2)n1/N=C/C=C/c1ccccc1`, 3.2% (inactive); for `CCOC(=O)c1cc(-c2cccs2)nc2c1c(C)nn2-c1ccccn1`, -2.7% (inactive).
As to `O=C(COC(=O)CCCOc1ccccc1)NNC(=O)c1ccc([N+](=O)[O-])cc1`, for the setting “at 20 µM”, the inhibition was -0.7% (inactive).
In the case of `Cc1ccc(C(=O)O)cc1-c1ccc(/C=C2\SC(=O)N(CC(=O)Nc3ccc4c(c3)OCO4)C2=O)o1`, the inhibition is 69.1% (inactive) (at 20 µM) and 25.2% under setting [1].
With `CN(C)c1ccc(/C=C2\SC(N3CCCCC3)=NC2=O)cc1`, the inhibition was 74.1% (active) (at 20 µM) and 50.6% under setting [1].
For `O=C(c1cscn1)N1CCCC(N2CCN(c3ccc(F)cc3)CC2)C1` (stereo unspecified), the inhibition (at 20 µM) was -1.2% (inactive).
Consider `COc1cc(/C=C2\SC(=Nc3ccc(F)cc3)N(c3ccc(F)cc3)C2=O)ccc1OCC(=O)O`, for which the inhibition (at 20 µM) is 35.3% (inactive).
Same read-out and setting: for `NC(=S)N/N=C/c1cccc(O)c1O` the value was 3.4% (inactive).
Regarding `CCc1ccc(-c2cc3c(=O)n(CC(=O)NCCN4CCCCC4C)nc(C)n3n2)cc1` (stereo unspecified), under “at 20 µM”, the inhibition was -0.3% (inactive).
For the compound `Cc1cc(NC(=S)N(Cc2ccc(Br)cc2)Cc2ccc(C(=O)O)cc2)ccc1Cl`, the inhibition (at 20 µM) is 59.2% (active).
Turning to `NC(=O)c1c(NC(=O)c2ccccc2F)sc2c1CCCC2`, the inhibition (at 20 µM) was -0.3% (inactive).
Take `O=C(CSc1nc2ccccc2c(=O)n1Cc1ccco1)N1CCN(c2ccccc2)CC1`: the inhibition (at 20 µM) is -4.4% (inactive).
On to `CC(C)NC(=O)/C(C#N)=C/c1ccc(N(C)C)o1`, for which the inhibition (at 20 µM) is 82.3% (active) and the inhibition under setting [1] is 64.2%.
On to `O=C(COC(=O)c1ccc2c(c1)C(=O)N(Cc1ccco1)C2=O)NCC(F)(F)F`, for which, under “at 20 µM”, the inhibition is 1.5% (inactive).
On the same count and under the same terms, under `CC(C)CNC(=O)c1cccc(NC(=O)CCc2ccccc2)c1` stands 0.2% (inactive); under `CCCN1C(=O)/C(=C/c2c(N3CCNC(=O)C3CC(=O)OCC)nc3c(C)cccn3c2=O)SC1=S` (stereo unspecified), 146% (inactive); under `CCN(CC)c1nc2n(c(=O)n1)CCN2CC`, 2.4% (inactive).
As to `CC1=Nc2ccccc2/C1=C/c1sc(=S)n(-c2cccc(C(=O)O)c2)c1O`, the inhibition (at 20 µM) is 112% (active) and the inhibition under setting [1] was 134%.
Regarding `COc1ccc(/C=C2\N=C(C)OC2=O)cc1OC`, where the note is “at 20 µM”, the inhibition is 0.7% (inactive).
Same read-out and setting: under `CC(Oc1ccccc1)C(=O)NNC(=O)c1cccs1` (stereo unspecified) stands -0.2% (inactive).
The same measure, in the same setting: for `CCOc1ccc(/C=C/C2=Cc3c(sc(NC(=O)CSc4n[nH]c(N)n4)c3C#N)C(C)(C)C2)cc1` the value was 62.3% (active); for `Cc1c(C(=O)O)c(=O)n(-c2ccccc2)n1-c1ccccc1`, 1.2% (inactive); for `CC(C)(C)n1nnnc1CN1CCN2CCCC2C1` (stereo unspecified), 1.1% (inactive).
For the compound `CCOc1cc(CNCCCN2CCOCC2)cc(Br)c1OCc1ccccc1Cl`, the inhibition (at 20 µM) was 0.9% (inactive).
Same read-out and setting: for `COc1cc(C=C(c2nc3ccccc3s2)c2nc3ccccc3s2)cc(OC)c1O` the value was 26.6% (inactive); for `COc1ccc(C)cc1S(=O)(=O)NC1CCCCCC1`, -1.6% (inactive).
As to `Cc1ccc2c(c1)C1C=CCC1C(C(=O)O)N2` (stereo unspecified), the inhibition (at 20 µM) is 62.4% (active).
The same measure, in the same setting: under `Cn1c(=O)n(C)c2cc(/C=N/NC(=O)c3ccncc3)ccc21` stands 1.3% (inactive); under `N#CC(c1ccccc1)C1CCN(Cc2ccccc2)CC1` (stereo unspecified), 0.8% (inactive); under `COC(=O)c1ccc2c(c1)C(C)(C)C(/C=C/c1ccc(OC)c(OC)c1OC)=[N+]2C`, 10.3% (inactive).
Same read-out and setting: for `CC1=NN(C(=O)c2ccccc2C)C(O)(c2ccc(Cl)cc2)C1` (stereo unspecified) the value was -2.2% (inactive); for `N#Cc1c(N2CCCCC2)nc(N2CCCCC2)c2c1CCN(Cc1ccccc1)C2`, 8.7% (inactive).
As for `COc1ccc2nc(Nc3sc4c(c3C(N)=O)CCCC4)sc2c1`, the inhibition (at 20 µM) is 17.5% (inactive).
Still for that read-out and setting: for `CCN1CCN(c2cc(N3CCN(C(=O)c4ccco4)CC3)c3c4c(onc24)-c2ccccc2C3=O)CC1` the value was 10.6% (inactive); for `O=C(O)Cn1cc(/C=N/NC(=O)c2cc3cc(Br)ccc3o2)c2ccccc21`, 29.5% (inactive); for `CN(C)CCN(C(=O)/C=C/c1cccs1)c1nc2ccc(F)cc2s1`, -3.5% (inactive).
On to `O=C(OCCN1C(=O)c2cccc3c(N4CCOCC4)ccc(c23)C1=O)c1ccc(Cl)cc1Cl`, for which the inhibition (at 20 µM) was 151% (inactive).
Still for that read-out and setting: under `CCn1c(C)c(C(C)=O)c(N2CCN(c3ccccn3)CC2)nc1=S` stands 6.8% (inactive); under `Cc1ccc(NC(=S)N(Cc2ccc(Br)cc2)Cc2ccc(C(=O)O)cc2)cc1C`, 36.8% (inactive).
Same read-out and setting: under `O=C(O)CCCNc1cc(N2CCN(C(=O)c3ccco3)CC2)c2noc3c2c1C(=O)c1ccccc1-3` stands 70% (active); under `O=C(CSc1nc2scc(-c3ccco3)c2c(=O)n1-c1ccccc1)N1CCOCC1`, 4.2% (inactive).
Turning to `CCc1ccc(CN(C(=O)COc2c(C)cccc2C)C2CCS(=O)(=O)C2)cc1` (stereo unspecified), the inhibition (at 20 µM) was -0.3% (inactive).
The same measure, in the same setting: for `CCN(CC)S(=O)(=O)c1cc(NS(=O)(=O)c2cccc(C(=O)O)c2)ccc1C` the value was 1.4% (inactive); for `Cc1ccc(C(=O)N2CCCC(Nc3cccc(F)c3)C2)cc1N1CCNC1=O` (stereo unspecified), 0% (inactive); for `CCC1(c2ccccc2)NC(=O)N(CC(=O)Nc2ccccc2N2CCCCC2)C1=O` (stereo unspecified), 2.6% (inactive).
On the same count and under the same terms, for `COc1ccc2c(c1OC)C[N+]1([O-])CCc3cc4c(cc3C1C2)OCO4` (stereo unspecified) the value was -1.5% (inactive).
`CCOC(=O)CCSc1nc(C(C)(C)C)cc(C(F)(F)F)c1C#N`: the inhibition (at 20 µM) was -0.1% (inactive).
Still for that read-out and setting: for `CC1=C(C#N)c2nc(N)c(C#N)c(C)c2/C1=C\c1ccc(-c2ccccc2C(=O)O)o1` the value was 56.8% (active); for `Cc1ccc(OCCNS(=O)(=O)c2cccs2)cc1`, -0.8% (inactive); for `O=C(CSc1nnc(-c2ccccc2F)o1)NC1CCCCC1`, -0.3% (inactive).
For the compound `Cc1ccc(/C=C(/C#N)C(=O)NC(C)c2ccccc2)o1` (stereo unspecified), the inhibition (at 20 µM) was 3.2% (inactive).
Same read-out and setting: for `CCOc1cccc(-c2nnc(SCC(=O)Nc3ccc(OC)c(OC)c3)n2N)c1` the value was -0.9% (inactive).
On to `O=C(Nc1nc(-c2ccccc2)cs1)c1ccccc1F`, for which, for the setting “at 20 µM”, the inhibition is 0% (inactive).
As to `COc1ccc(CCC(=O)Nc2ccccc2C(F)(F)F)cc1`, the inhibition (at 20 µM) is 0% (inactive).
On the same count and under the same terms, under `COc1ccccc1CN(C)C(=O)CNC(=O)c1cccc(Cl)c1` stands 0.2% (inactive); under `O=C(NCc1ccc2c(c1)OCO2)c1ccc(CSCc2ccccc2Cl)o1`, 0.4% (inactive).
Same read-out and setting: for `N#Cc1c(N)sc(=S)c2c1CCCCC2` the value was 50% (active); for `COc1cc(/C=N/NC(=O)c2cccc(S(=O)(=O)N3CCCCC3)c2)cc(Br)c1O`, 1.7% (inactive); for `O=C(Nc1ccnn1C1CCN(Cc2ccc(Cl)cc2)CC1)C1CCCC1`, 1.4% (inactive).
On the same count and under the same terms, under `CCOc1ccc(/C=C2/SC(=S)N(C(C(=O)O)c3ccccc3)C2=O)cc1OCC` (stereo unspecified) stands 56.2% (active); under `CCCOc1c(Br)cc(C(N)=O)cc1OCC`, -1.3% (inactive).
For `C/C(CC(=O)Nc1ccc(Cl)c(C(F)(F)F)c1)=N\NC(=O)c1ccccc1O`, the inhibition (at 20 µM) was 26.3% (inactive).
Same read-out and setting: under `COc1ccc2c(Cl)c(C(=O)NN)sc2c1` stands 1.3% (inactive).
`O=C(NC(NC(=O)c1ccccc1)c1cccc([N+](=O)[O-])c1)c1ccccc1`: the inhibition (at 20 µM) is 4.1% (inactive).
The same measure, in the same setting: for `COC(=O)c1cnn(-c2ccc(F)cc2F)c1/C=N/NC(N)=S` the value was -1.1% (inactive).
With `O=c1cc(O)c2sc(Nc3ccc(Cl)c(F)c3)nc2[nH]1`, the inhibition (at 20 µM) is 46.9% (inactive).
For `N#C/C(=C\c1ccc(-c2ccc(F)cc2)o1)C(=O)Nc1nc(-c2cccs2)cs1`, the inhibition (at 20 µM) was 14.4% (inactive).
Same read-out and setting: under `COc1ccccc1OCC(=O)Nc1ccc(S(=O)(=O)Nc2onc(C)c2C)cc1` stands -0.4% (inactive).
Same read-out and setting: under `CC(C)Cc1ccc(CN2CCCC(NC(=O)CCN3CCCO3)C2)cc1` (stereo unspecified) stands -1.9% (inactive); under `CCOC(=O)C1=C(O)/C(=C/c2ccc(-c3ccccc3C(=O)O)o2)SC1=Nc1ccc(OC)cc1`, 51.8% (active); under `CCOc1ccc2cc(C(=O)NCc3ccccc3)c(=N)oc2c1`, 0.1% (inactive).
On to `CCOC(=O)/C(C#N)=C\c1ccc(N2CCN(C/C=C/c3ccccc3)CC2)cc1`, for which the inhibition (at 20 µM) is 117% (active).
Same read-out and setting: for `O=C(O)c1cc(-c2ccc(/C=C3\NC(=O)N(c4ccccc4)C3=O)o2)ccc1Cl` the value was 32.2% (inactive); for `CC(C)(C)/C(O)=C(/C#N)c1nc2ccccc2[nH]1`, -1.6% (inactive).
Still for that read-out and setting: under `N#C/C(=C\c1ccc(-c2ccccc2C(=O)O)o1)c1nc2ccccc2[nH]1` stands 29.4% (inactive); under `N#Cc1c(N)sc2c1CCN(CCc1ccccc1)C2`, 8.1% (inactive).
Same read-out and setting: for `Cc1cc(OCC(=O)NCc2cccnc2)c2c(C)c(Cc3ccccc3)c(=O)oc2c1` the value was 1.1% (inactive).
For the compound `Cc1ccc([N+](=O)[O-])cc1S(=O)(=O)Nc1ccc(C(=O)N(C)C)cc1`, the inhibition (at 20 µM) is -0.4% (inactive).
On to `CN(/C=C/C(=C/C=[N+](C)c1ccccc1)OCCCS(=O)(=O)[O-])c1ccccc1`, for which the inhibition (at 20 µM) was 71.6% (active).
As to `CCN(CC)S(=O)(=O)c1ccc(C(=O)/C=C/c2ccc(-c3ccc([N+](=O)[O-])cc3)o2)cc1`, the inhibition (at 20 µM) was 73.1% (active) and the inhibition under setting [1] turned out to be 88.1%.

The values above are taken from PubChem BioAssay AID1986 (Sanford-Burnham Center for Chemical Genomics, 2009).
